Bioassay records (PubChem BioAssay)
This is a sample that favours compounds with a hit; in the whole collection about 4.9% have one here.
HSF1 inh: HSF1 inhibitors in luciferase reporter cells, primary screen, cell-based, NIH3T3, luminescence; NIH3T3-HGL HSE-luciferase, MG132-induced, luminescence 8 h; hits give low values; activity change, negative = inhibition, % at 7.5 µM (by protocol); 300,000 compounds, 0.77% hits;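 active means more than half of replicate wells show activity change below -50%, luminescence cut by over half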;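 further: luciferase reports HSF-1 transcriptional activity via heat shock element; 0% = median of DMSO wells and -100% = zero luminescence signal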
MPTP inh: mitochondrial permeability transition pore inhibitors, primary screen, biochemical, isolated mouse mitochondria, absorbance; 360,000 compounds, 1.4% hits; inhibition, % at 10 µM; Ca2+ swelling absorbance, 30 min;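 active means inhibition of 50% or more, scaled per plate between neutral and stimulator controls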;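 further: 0% = DMSO wells given calcium and 100% = 1 mM EGTA wells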
HSP90 refold inh: HSP90 inhibitors, primary screen, cell lysate, luminescence; Heat shock protein HSP 90 (rabbit reticulocyte lysate; luciferase refolding); Rabbit reticulocyte lysate, luciferase refolding luminescence, 3 h; inhibition, % at 5.6 µM; 290,000 compounds, 0.91% hits; AID 1789, 2009;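 active means inhibition above the screen-wide mean plus 3 SD, computed separately per campaign, cut at about 16% in these data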;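 further: 0% = DMSO wells and 100% = 60 µM geldanamycin wells; inhibitors lower the luminescence because luciferase stays unfolded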
Platelet DG rel: inhibitors of platelet dense granule secretion, primary screen, cell-based, MLPCN, human platelets; inhibition, %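 (compounds screened at 7.5 µM in platelet-rich plasma)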; 300,000 compounds, 0.22% hits; human platelet-rich plasma, SFLLRN dense granule ATP release, luminescence;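 active means mean replicate score, as percent of positive control, at or above 50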
HSF-1 act: HSF-1 activators, primary screen, NIH3T3-HGL cells, MG132 stress, luminescence, single point. NIH3T3-HGL HSF-1 luciferase reporter, 8 h; 100% = twice DMSO control signal. 300,000 compounds, 1.7% hits. activation, % at 9 µM;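 active means mean replicate activation of at least 50% with a set share of replicates each reaching 50%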;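 further: 0% = median of the neutral control wells and 100% = twice that signal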
dFosB activator: activators of delta FosB homodimer, primary screen, biochemical, fluorescence polarization, TAMRA-CDK5 oligo, single point; activation, % at 25 µM; purified delta FosB; percent of positive-control signal above neutral wells; 340,000 compounds, 0.99% hits; Protein FosB (Mus musculus), P13346;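 active means mean activation above about 17%, with every replicate also reaching it, limit read from the data, passing the limit was not always enough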
Target sequence (P13346 whole entry, looked up): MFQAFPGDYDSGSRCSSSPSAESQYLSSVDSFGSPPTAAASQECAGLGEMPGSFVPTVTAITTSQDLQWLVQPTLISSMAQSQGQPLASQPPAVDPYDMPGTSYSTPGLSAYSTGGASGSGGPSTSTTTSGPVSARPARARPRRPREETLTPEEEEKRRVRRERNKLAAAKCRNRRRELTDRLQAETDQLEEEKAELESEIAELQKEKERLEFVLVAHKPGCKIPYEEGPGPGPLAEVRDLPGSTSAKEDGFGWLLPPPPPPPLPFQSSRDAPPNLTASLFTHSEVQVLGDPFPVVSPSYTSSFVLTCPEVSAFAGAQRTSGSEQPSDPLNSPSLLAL
* = called active by the depositor.

What do the screens show for `CN1CCN(C(=O)c2ccccc2NC(=O)c2ccccc2)CC1`?
HSF1 inh: 0; MPTP inh: -1; HSP90 refold inh: -7; Platelet DG rel: 4; HSF-1 act: 3; dFosB activator: -2

Results for O=S(=O)(NCC(c1ccc2c(c1)OCO2)N1CCOCC1)c1ccccc1 (stereo not drawn) ?
HSF1 inh: -4; MPTP inh: -3; Platelet DG rel: 1; HSF-1 act: 11; dFosB activator: -7

How did CC(C)=C1C2CCC1C1C(=O)N(c3ccc(C)c(C)c3)C(=O)C21 (stereo not drawn) do in these assays?
HSF1 inh: -71*; MPTP inh: -1; HSP90 refold inh: 7; Platelet DG rel: -3; HSF-1 act: -78; dFosB activator: 2

What do the screens show for `CCCCn1nnnc1C(c1cc2ccccc2o1)N(CCN(C)C)Cc1ccccc1` (stereo not drawn)?
MPTP inh: 1

What do the screens show for `Cc1ccc(OCC(=O)Nc2ccc3c(c2)nc(CCN2CCCCC2)n3C)cc1`?
HSF1 inh: 61; MPTP inh: 0; HSP90 refold inh: 0; Platelet DG rel: 0; HSF-1 act: 76*; dFosB activator: -4

Results for C=C1CCC[C@]2(C)C[C@H]3OC(=O)C(CNCC(C)C)[C@H]3CC12 (stereo partly drawn) ?
HSF1 inh: 38; MPTP inh: 0; HSP90 refold inh: 0; Platelet DG rel: -4; HSF-1 act: 68*; dFosB activator: 4

How did CC(OC(=O)CC(NC(=O)c1ccccc1Cl)c1ccccc1)C(=O)Nc1cccc(Cl)c1Cl (stereo not drawn) do in these assays?
HSF1 inh: 6; MPTP inh: 2; HSP90 refold inh: 9; Platelet DG rel: -2; HSF-1 act: 15; dFosB activator: -4

How did COc1cc(/C=C2\SC(=S)N(NC(=O)c3ccncc3)C2=O)ccc1O do in these assays?
HSF1 inh: -3; MPTP inh: 8; HSP90 refold inh: 1; Platelet DG rel: 4; HSF-1 act: -3; dFosB activator: 33*

What do the screens show for `Nc1nonc1-n1nnc(C(=O)N/N=C/c2ccc(O)cc2)c1COc1ccc(F)cc1`?
HSF1 inh: -3; MPTP inh: 2; HSP90 refold inh: 0; Platelet DG rel: 4; HSF-1 act: -8; dFosB activator: -4

How did Nc1c(C(=O)c2ccccc2)sc2nsc(SCCN3CCCC3)c12 do in these assays?
HSF1 inh: 92; MPTP inh: 6; HSP90 refold inh: -1; Platelet DG rel: 7; HSF-1 act: 118*; dFosB activator: 1

What do the screens show for `CCc1ccc(OCC(=O)Nc2ccc(S(=O)(=O)N3CCOCC3)cc2)cc1`?
HSF1 inh: -1; MPTP inh: -1; Platelet DG rel: -8; HSF-1 act: -2; dFosB activator: -1

What do the screens show for `CN1CCN(c2ccc(Nc3ccnc4cc(Cl)ccc34)cc2)CC1`?
HSF1 inh: 22; MPTP inh: 3; HSP90 refold inh: 0; Platelet DG rel: -3; HSF-1 act: 52*; dFosB activator: 57*

What do the screens show for `COc1ccc(-c2sc3cc4c(cc3c2C#CC2(N)CCCCC2)OCO4)cc1`?
MPTP inh: 0; dFosB activator: 67*

Results for CCS(=O)(=O)c1ccc2c(c1)N(S(=O)(=O)c1ccc(Cl)cc1)CC(C(=O)O)O2 (stereo not drawn) ?
HSF1 inh: -4; MPTP inh: -1; HSP90 refold inh: 1; Platelet DG rel: -6; HSF-1 act: 3; dFosB activator: -6

How did Fc1ccccc1Cc1noc(CN2CCC(OCc3cccnc3)CC2)n1 do in these assays?
HSF1 inh: 0; MPTP inh: -1; HSP90 refold inh: -2; Platelet DG rel: 0; HSF-1 act: 0; dFosB activator: -1
